In PubChem BioAssay (EPA / NIEHS):
Results filed as inconclusive are left out. The source made the active and inactive calls. Rule for the calls, unless noted: active = hit-call score of the fitted dose curve at least 0.9, where 1 is the maximum; inactive = score below 0.9.

Key:
[1] = ATG_PXRE_CIS: Attagene CIS-FACTORIAL HepG2 Assay for human Pregnane X Receptor Element (PXRE) (AID 2282957); conditions: HepG2 Attagene CIS-FACTORIAL PXRE reporter, mRNA; actives raise or lower the signal
Summary of the method: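 Multiplexed cis-reporter assay in transiently transfected human HepG2 cells; 24 h chemical exposure. Reporter transcripts quantified by RT-PCR with fluorescent labeling and capillary electrophoresis.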

[2] = ATG_PPRE_CIS: Attagene CIS-FACTORIAL HepG2 Assay for human Peroxisome Proliferator-activated Response Element (PPRE) (AID 2282958); conditions: HepG2 PPRE cis-element reporter, Attagene transcription factor profiling; actives raise or lower the signal
Summary of the method: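 DMSO served as negative control and baseline for bidirectional curve fitting. Signal came from PPRE-regulated reporter mRNA in HepG2 cells, measured 24 h post-dosing by RT-PCR, 6-FAM primer extension and capillary electrophoresis.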

[3] = ATG_RORE_CIS: Attagene CIS-FACTORIAL HepG2 Assay for human RAR-related Orphan Receptor Element (RORE) (AID 2282959); conditions: HepG2 Attagene cis-factorial RORE reporter, mRNA; actives raise or lower the signal
Summary of the method: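 Transfect HepG2 with MRTUs; treat 24 h; extract RNA; RT with oligo(dT); PCR with reporter-specific primers; 6-FAM primer extension; HpaI digest 2 h at 37 C; capillary electrophoresis. Fit vs DMSO, bidirectional.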

[4] = ATG_Sox_CIS: Attagene CIS-FACTORIAL HepG2 Assay for human SRY-box transcription factor (SOX) (AID 2282960); conditions: HepG2 Attagene cis-factorial SOX reporter, mRNA; actives raise or lower the signal
Summary of the method: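 Fluorescence-labelled cDNA fragments from reporter transcripts, sized by CE, give the signal. Cells: HepG2, transiently transfected with cis-regulated reporter units. Exposure 24 h; DMSO negative control; bidirectional curve fitting.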

[5] = molecular target: Transcription factor Sp1 (Homo sapiens) (UniProt P08047); experiment: ATG_Sp1_CIS: Attagene CIS-FACTORIAL HepG2 Assay for human Specificity Protein 1 (Sp1) (AID 2282961); conditions: HepG2 Sp1 cis-reporter transcription, actives raise or lower the signal
Sequence of Transcription factor Sp1 (Homo sapiens) (P08047 whole entry, looked up): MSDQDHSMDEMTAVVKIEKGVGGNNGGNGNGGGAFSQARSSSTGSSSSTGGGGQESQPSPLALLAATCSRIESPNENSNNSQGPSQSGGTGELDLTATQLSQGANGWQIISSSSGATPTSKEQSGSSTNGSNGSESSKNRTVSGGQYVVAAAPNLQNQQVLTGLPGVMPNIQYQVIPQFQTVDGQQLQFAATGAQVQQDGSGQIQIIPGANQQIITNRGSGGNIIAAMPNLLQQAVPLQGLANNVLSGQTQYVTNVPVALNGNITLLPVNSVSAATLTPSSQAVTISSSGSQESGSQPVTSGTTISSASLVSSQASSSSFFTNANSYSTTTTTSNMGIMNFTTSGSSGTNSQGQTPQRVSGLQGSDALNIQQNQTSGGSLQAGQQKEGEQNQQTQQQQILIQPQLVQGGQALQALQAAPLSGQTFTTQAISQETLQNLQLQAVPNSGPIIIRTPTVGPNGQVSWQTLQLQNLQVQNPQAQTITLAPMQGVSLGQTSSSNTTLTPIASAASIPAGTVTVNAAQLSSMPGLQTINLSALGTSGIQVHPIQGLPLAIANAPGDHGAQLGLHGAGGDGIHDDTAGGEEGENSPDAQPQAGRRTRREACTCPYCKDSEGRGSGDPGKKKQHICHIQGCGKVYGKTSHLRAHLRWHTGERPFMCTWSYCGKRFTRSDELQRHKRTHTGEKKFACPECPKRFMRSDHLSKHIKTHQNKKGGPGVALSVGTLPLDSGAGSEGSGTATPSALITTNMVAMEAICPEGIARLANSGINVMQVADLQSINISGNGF
Summary of the method: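 Chemicals are dosed onto HepG2 cells transfected with multiple cis-promoter reporter constructs, and after 24 h reporter RNA is reverse-transcribed, PCR-amplified and resolved by capillary electrophoresis for fluorescence quantitation; activity is scored up or down against DMSO.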

[6] = molecular target: Signal transducer and activator of transcription 3 (Homo sapiens) (UniProt P40763); experiment: ATG_STAT3_CIS: Attagene CIS-FACTORIAL HepG2 Assay for human Signal Transducer and Activator of Transcription 3 (STAT3) (AID 2282963); conditions: HepG2, Attagene cis-factorial STAT3 reporter transcription; actives raise or lower the signal
Sequence of Signal transducer and activator of transcription 3 (Homo sapiens) (P40763 whole entry, looked up): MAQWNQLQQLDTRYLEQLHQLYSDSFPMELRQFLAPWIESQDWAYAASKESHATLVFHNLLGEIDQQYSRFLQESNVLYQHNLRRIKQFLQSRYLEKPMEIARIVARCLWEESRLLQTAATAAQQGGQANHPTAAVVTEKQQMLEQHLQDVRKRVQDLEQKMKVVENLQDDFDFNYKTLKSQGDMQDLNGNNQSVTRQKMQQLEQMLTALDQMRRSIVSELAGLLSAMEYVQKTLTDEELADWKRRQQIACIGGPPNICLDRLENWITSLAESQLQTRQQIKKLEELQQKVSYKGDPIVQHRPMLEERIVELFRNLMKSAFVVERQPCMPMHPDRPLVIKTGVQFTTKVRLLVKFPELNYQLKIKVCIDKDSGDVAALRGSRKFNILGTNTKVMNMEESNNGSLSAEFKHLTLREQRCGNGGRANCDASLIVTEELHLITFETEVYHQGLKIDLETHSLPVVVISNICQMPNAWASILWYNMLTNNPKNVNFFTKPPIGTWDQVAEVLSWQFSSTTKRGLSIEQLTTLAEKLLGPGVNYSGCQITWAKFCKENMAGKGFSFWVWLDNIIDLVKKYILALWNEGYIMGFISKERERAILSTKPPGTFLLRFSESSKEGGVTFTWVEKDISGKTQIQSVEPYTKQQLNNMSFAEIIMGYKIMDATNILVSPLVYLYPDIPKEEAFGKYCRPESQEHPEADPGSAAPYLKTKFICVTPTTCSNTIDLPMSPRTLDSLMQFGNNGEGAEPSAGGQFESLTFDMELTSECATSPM
Summary of the method: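 Transcript-level reporter assay. HepG2 transient MRTU transfection, 24 h exposure, fluorescence detection after RT-PCR and CE; DMSO baseline.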

[7] = ATG_TA_CIS: Attagene CIS-FACTORIAL HepG2 Assay for human TA Basal Promoter (AID 2282964); conditions: HepG2 Attagene CIS-factorial TA basal promoter reporter; actives raise or lower the signal
Summary of the method: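 Steps: transfect HepG2 with MRTUs; dose 24 h; isolate RNA, DNase-treat, reverse-transcribe; PCR and FAM-label reporter cDNA; digest with HpaI 2h at 37 C; run capillary electrophoresis. Activity fitted both directions against DMSO.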

[8] = ATG_TAL_CIS: Attagene CIS-FACTORIAL HepG2 Assay for human TAL Basal Promoter (AID 2282966); conditions: HepG2 Attagene cis-factorial TAL promoter reporter; actives raise or lower the signal;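 note: background control endpoint measuring basal TAL promoter reporter mRNA not a specific factor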
Summary of the method: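 Steps: transfect HepG2 with multiple reporter transcription units; dose 24 h; isolate RNA, reverse-transcribe, PCR-amplify, label with 6-FAM, digest with HpaI; resolve by capillary electrophoresis. Bidirectional fitting against DMSO baseline.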

[9] = ATG_TGFb_CIS: Attagene CIS-FACTORIAL HepG2 Assay for human Transforming Growth Factor (TGF) (AID 2282967); conditions: HepG2 Attagene CIS TGFb reporter, mRNA transcription; actives raise or lower the signal
Summary of the method: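 Cells were dosed for 24 hours, after which total RNA was reverse-transcribed and reporter sequences amplified, labeled and sized by capillary electrophoresis. Activity was fitted in both directions against DMSO.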

[10] = ATG_VDRE_CIS: Attagene CIS-FACTORIAL HepG2 Assay for human Vitamin D Receptor Element (VDRE) (AID 2282968); conditions: HepG2 VDRE cis-reporter transcription, actives raise or lower the signal
Summary of the method: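 RT-PCR/CE readout of reporter mRNA; HepG2, transient transfection, 24 h dosing; DMSO baseline; bidirectional analysis.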

[11] = molecular target: Estrogen receptor (Homo sapiens) (UniProt P03372); experiment: ATG_ERa_TRANS: Attagene TRANS-FACTORIAL HepG2 Assay for human Estrogen Receptor alpha (ERa) (AID 2282970; active = hit-call score of the fitted dose curve at least 0.9, where 1 is the maximum); conditions: HepG2 Attagene TRANS ERa GAL4 reporter, mRNA
Sequence of Estrogen receptor (Homo sapiens) (P03372 whole entry, looked up, the tested form may be a part): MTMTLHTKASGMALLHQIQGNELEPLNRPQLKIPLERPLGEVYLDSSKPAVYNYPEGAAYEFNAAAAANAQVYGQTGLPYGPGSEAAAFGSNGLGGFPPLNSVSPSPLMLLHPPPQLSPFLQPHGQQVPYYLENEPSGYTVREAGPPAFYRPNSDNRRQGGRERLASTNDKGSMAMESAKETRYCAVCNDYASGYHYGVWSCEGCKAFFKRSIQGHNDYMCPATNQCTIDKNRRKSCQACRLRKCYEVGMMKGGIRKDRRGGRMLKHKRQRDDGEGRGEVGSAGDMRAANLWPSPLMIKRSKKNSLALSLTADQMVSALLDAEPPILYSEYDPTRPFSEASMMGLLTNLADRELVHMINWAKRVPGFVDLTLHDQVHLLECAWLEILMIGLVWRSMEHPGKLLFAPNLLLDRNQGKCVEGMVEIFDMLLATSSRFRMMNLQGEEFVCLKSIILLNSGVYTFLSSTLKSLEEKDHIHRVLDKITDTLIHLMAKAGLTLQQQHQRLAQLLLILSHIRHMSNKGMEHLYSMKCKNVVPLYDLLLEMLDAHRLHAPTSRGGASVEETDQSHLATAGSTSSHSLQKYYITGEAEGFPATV
Summary of the method: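 Multiplexed cell-based reporter format in HepG2: chimeric ERa-Gal4 protein drives GAL4-UAS reporter transcription. Fluorescent reporter mRNA quantified by capillary electrophoresis 24 hours after dosing; endpoint fitted as signal gain against DMSO.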

[12] = molecular target: X-box-binding protein 1 (Homo sapiens) (UniProt P17861); experiment: ATG_Xbp1_CIS: Attagene CIS-FACTORIAL HepG2 Assay for human X-box Binding Protein 1 (XBP1) (AID 2282972); conditions: HepG2 XBP1 cis-element reporter, Attagene multiplex; actives raise or lower the signal
Sequence of X-box-binding protein 1 (Homo sapiens) (P17861 whole entry, looked up): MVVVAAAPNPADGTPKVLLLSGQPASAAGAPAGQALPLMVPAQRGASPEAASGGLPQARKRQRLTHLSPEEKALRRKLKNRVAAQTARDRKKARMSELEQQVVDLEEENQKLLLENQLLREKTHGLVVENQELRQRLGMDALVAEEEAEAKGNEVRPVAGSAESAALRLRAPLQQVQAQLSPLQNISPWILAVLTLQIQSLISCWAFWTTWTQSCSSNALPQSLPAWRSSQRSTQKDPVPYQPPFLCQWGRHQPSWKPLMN
Summary of the method: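 HepG2 cells transiently transfected with cis-regulated multiple reporter transcription units; endogenous transcription factor activity measured 24 hours after chemical dosing. Reporter mRNA quantified by RT-PCR, 6-FAM primer extension, HpaI digestion and capillary electrophoresis; bidirectional fitting versus DMSO.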

[13] = ATG_GAL4_TRANS: Attagene TRANS-FACTORIAL HepG2 Assay for GAL4 (Internal Marker) (AID 2282976; active = hit-call score of the fitted dose curve at least 0.9, where 1 is the maximum); conditions: HepG2 Attagene TRANS GAL4 internal marker reporter
Summary of the method: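 Liver HepG2 line bearing multiplexed GAL4-UAS reporter constructs; 24 h chemical treatment. Transcripts were quantified as fluorescent fragments on capillary electrophoresis after RT-PCR and HpaI cut, with activity fitted upward from DMSO.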

[14] = molecular target: Glucocorticoid receptor (Homo sapiens) (UniProt P04150); experiment: ATG_GR_TRANS: Attagene TRANS-FACTORIAL HepG2 Assay for human Glucocorticoid Receptor (GR) (AID 2282978; active = hit-call score of the fitted dose curve at least 0.9, where 1 is the maximum;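 note: activators score as hits since higher reporter transcript over DMSO is fitted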); conditions: HepG2 Attagene TRANS GR reporter, mRNA transcription
Sequence of Glucocorticoid receptor (Homo sapiens) (P04150 whole entry, looked up, the tested form may be a part): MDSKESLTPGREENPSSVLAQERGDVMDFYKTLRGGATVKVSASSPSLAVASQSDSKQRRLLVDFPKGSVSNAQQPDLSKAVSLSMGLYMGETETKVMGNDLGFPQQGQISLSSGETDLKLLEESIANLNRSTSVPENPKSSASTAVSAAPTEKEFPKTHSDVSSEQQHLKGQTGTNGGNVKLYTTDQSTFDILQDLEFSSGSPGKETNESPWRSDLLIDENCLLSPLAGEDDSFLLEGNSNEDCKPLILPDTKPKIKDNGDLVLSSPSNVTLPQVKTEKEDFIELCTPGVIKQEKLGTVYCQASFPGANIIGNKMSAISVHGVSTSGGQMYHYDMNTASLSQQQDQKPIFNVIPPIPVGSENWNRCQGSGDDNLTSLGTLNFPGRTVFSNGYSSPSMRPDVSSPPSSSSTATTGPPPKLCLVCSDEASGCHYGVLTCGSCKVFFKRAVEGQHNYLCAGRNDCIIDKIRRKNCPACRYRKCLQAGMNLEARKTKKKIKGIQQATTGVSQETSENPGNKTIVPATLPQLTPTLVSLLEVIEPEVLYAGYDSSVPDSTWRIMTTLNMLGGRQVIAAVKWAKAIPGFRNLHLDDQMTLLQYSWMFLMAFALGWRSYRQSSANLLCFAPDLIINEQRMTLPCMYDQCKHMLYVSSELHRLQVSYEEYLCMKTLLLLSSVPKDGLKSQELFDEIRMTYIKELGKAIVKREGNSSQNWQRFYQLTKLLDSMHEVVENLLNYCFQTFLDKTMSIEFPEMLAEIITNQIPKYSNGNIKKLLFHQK
Summary of the method: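 Transiently transfected HepG2 cells express chimeric NR-GAL4 proteins acting on GAL4-UAS reporter units. Compounds are applied for 24 h. mRNA induction over DMSO is measured by capillary electrophoresis.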

[15] = ATG_SREBP_CIS: Attagene CIS-FACTORIAL HepG2 Assay for human Sterol Regulatory Element Binding (SREBP) (AID 2282962); conditions: HepG2 Attagene cis-factorial SREBP reporter, mRNA; actives raise or lower the signal
Summary of the method: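 HepG2 cells transiently transfected with multiplexed cis-element reporter units report endogenous transcription factor activity. After 24 h of chemical exposure, reporter mRNA was quantified by RT-PCR, 6-FAM labelling, HpaI digestion and capillary electrophoresis; bidirectional fits used DMSO as baseline.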

[16] = ATG_TCF_b_cat_CIS: Attagene CIS-FACTORIAL HepG2 Assay for human T-Cell-Factor with beta-catenin (TCF/b-cat) (AID 2282965); conditions: HepG2 TCF/beta-catenin cis-reporter transcription, actives raise or lower the signal
Summary of the method: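 Using capillary electrophoresis as the read-out, labelled reporter cDNA fragments from transiently transfected HepG2 were sized and quantified. Exposure lasted 24 hours; activity in either direction was referenced to DMSO.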

[17] = ATG_M_19_TRANS: Attagene TRANS-FACTORIAL HepG2 Assay for M19 Transcription Factor (Internal Marker) (AID 2282974; active = hit-call score of the fitted dose curve at least 0.9, where 1 is the maximum); conditions: HepG2 Attagene TRANS-FACTORIAL M19 internal marker reporter
Summary of the method: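 Multiplexed TRANS format: HepG2 liver cells bearing transient GAL4-UAS reporter units, chemical treatment 24 h, reporter transcripts quantified by RT-PCR plus capillary electrophoresis. DMSO defines baseline.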

[18] = molecular target: Nuclear receptor subfamily 1 group I member 3 (Homo sapiens) (UniProt Q14994); experiment: ATG_CAR_TRANS: Attagene TRANS-FACTORIAL HepG2 Assay for human Constitutive Androstane Receptor (CAR) (AID 2282969; active = hit-call score of the fitted dose curve at least 0.9, where 1 is the maximum;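 note: activators raise reporter mRNA above DMSO so AC50 marks induction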); conditions: HepG2 Attagene TRANS-FACTORIAL CAR reporter
Sequence of Nuclear receptor subfamily 1 group I member 3 (Homo sapiens) (Q14994 whole entry, looked up, the tested form may be a part): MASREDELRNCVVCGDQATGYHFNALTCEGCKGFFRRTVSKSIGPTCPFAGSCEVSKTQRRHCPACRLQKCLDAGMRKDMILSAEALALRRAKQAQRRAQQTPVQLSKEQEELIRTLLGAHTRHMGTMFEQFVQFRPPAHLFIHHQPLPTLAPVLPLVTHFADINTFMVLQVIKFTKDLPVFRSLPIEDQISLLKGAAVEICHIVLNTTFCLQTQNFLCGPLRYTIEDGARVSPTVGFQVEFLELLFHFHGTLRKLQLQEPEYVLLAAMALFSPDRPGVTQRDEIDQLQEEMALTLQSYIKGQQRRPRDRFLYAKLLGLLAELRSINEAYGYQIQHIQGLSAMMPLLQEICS
Summary of the method: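 HepG2 cells transiently transfected with multiplexed GAL4-UAS reporter units expressing chimeric NR-Gal4 proteins; compound exposure 24 h. Reporter mRNA measured by RT-PCR, 6-FAM labelling, HpaI digestion and capillary electrophoresis; gain-of-signal fitted against DMSO baseline.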

[19] = molecular target: Steroid hormone receptor ERR1 (Homo sapiens) (UniProt P11474); experiment: ATG_ERRa_TRANS: Attagene TRANS-FACTORIAL HepG2 Assay for human Estrogen-Related Receptor alpha (ERRa) (AID 2282971; active = hit-call score of the fitted dose curve at least 0.9, where 1 is the maximum); conditions: HepG2 Attagene TRANS reporter, ERRa transactivation
Sequence of Steroid hormone receptor ERR1 (Homo sapiens) (P11474 whole entry, looked up, the tested form may be a part): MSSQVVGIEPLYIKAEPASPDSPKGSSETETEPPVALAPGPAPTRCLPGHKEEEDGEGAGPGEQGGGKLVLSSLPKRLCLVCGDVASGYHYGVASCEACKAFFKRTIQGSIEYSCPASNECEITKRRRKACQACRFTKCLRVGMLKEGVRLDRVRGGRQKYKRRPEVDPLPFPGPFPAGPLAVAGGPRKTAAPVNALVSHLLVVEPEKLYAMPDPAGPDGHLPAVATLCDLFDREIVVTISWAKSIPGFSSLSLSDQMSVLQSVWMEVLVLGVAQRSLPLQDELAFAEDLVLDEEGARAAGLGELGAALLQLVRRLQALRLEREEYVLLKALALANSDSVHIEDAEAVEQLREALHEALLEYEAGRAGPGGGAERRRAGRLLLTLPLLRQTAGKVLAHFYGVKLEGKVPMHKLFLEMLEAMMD
Summary of the method: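 Signal gain relative to DMSO for an ERRa-Gal4 chimeric receptor, read as reporter mRNA by RT-PCR/capillary electrophoresis. Human HepG2 liver cells, transient multiplex reporter transfection, 24 h chemical exposure.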

[20] = molecular target: Estrogen-related receptor gamma (Homo sapiens) (UniProt P62508); experiment: ATG_ERRg_TRANS: Attagene TRANS-FACTORIAL HepG2 Assay for human Estrogen-Related Receptor gamma (ERRg) (AID 2282977; active = hit-call score of the fitted dose curve at least 0.9, where 1 is the maximum;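 note: hits increase reporter signal over DMSO so potencies reflect activators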); conditions: HepG2 Attagene TRANS reporter, ERRg transactivation
Sequence of Estrogen-related receptor gamma (Homo sapiens) (P62508 whole entry, looked up, the tested form may be a part): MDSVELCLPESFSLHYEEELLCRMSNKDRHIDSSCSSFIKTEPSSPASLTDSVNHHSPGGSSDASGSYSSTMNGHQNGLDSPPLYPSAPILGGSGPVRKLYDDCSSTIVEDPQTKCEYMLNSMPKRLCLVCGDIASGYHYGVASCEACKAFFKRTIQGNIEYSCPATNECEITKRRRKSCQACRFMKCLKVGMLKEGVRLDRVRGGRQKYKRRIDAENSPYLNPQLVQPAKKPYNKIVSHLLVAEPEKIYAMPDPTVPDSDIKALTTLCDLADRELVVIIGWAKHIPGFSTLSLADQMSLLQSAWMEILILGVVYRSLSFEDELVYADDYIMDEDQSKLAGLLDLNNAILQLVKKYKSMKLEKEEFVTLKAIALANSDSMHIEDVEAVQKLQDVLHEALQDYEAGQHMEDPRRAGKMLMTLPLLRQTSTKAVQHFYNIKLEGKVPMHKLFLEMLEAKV
Summary of the method: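 Transfect HepG2 with multiple GAL4-UAS reporter transcription units; dose chemicals 24 h; isolate RNA, reverse-transcribe with oligo(dT), PCR-amplify, label with 6-FAM, digest with HpaI; size fragments by capillary electrophoresis. DMSO serves as negative control.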

Measured: AC50

CCc1cccc(CC)c1N(COC)C(=O)CS(=O)(=O)O
active: [1] 3.8 µM | [10] 5.6 µM
not listed: [15] | [16] | [17] | [18] | [19] | [20]
inactive: all other assays above

Cc1ccc(C)c(S(=O)(=O)O)c1
not listed: [5] | [11] | [14] | [17] | [18] | [19] | [20]
inactive: all other assays above

C=CC(C)(CCC=C(C)C)OC(C)=O (stereo not drawn)
active: [1] 22.8 µM
not listed: [5] | [10] | [15] | [18] | [19] | [20]
inactive: all other assays above

CCC(=O)C=Cc1ccc(OC)cc1
active: [1] 26.9 µM | [4] 70.4 µM | [10] 65.6 µM
not listed: [5] | [11] | [13] | [16]
inactive: all other assays above

Cc1ccc2ccc3ccc(C)cc3c2c1
active: [1] 8.1 µM
not listed: [5] | [11] | [13] | [16] | [18] | [19]
inactive: all other assays above

COc1ccccc1NC(=O)c1cc2ccccc2cc1O
active: [1] 1.63 µM | [4] 100 µM | [15] 55.5 µM | [16] 123 µM | [10] 6.49 µM | [12] 25.8 µM
inactive: [2] | [3] | [6] | [7] | [8] | [9] | [11]

N=C(N)c1ccc(OCCCCCOc2ccc(C(=N)N)cc2)cc1
active: [1] 57.2 µM | [16] 36.6 µM | [10] 87.5 µM | [11] 23.5 µM | [12] 48.1 µM
not listed: [5] | [7] | [17] | [18] | [19] | [20]
inactive: all other assays above
